# The supplement of paper PMC6763611
# Test system: Plasmodium falciparum NF54
# Assay: growth inhibition relative to untreated control; higher = more inhibition
# Conditions: 72 h
# In short: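 Ring-stage P. falciparum NF54 parasites at 1% hematocrit and 1% parasitemia were dispensed at 100 μL/well into dark 96-well half-area plates and given a single dose of test compound at 5 μM or 1 μM for 72 h at 37 °C. Incubation took place in minimal RPMI, either alone or supplemented with the chorismate end-products folate (2.2 μM), pABA (7.3 μM), pHBA (7.3 μM), tyrosine (111 μM), phenylalanine (90 μM) and tryptophan. Growth inhibition was determined with SYBR Green relative to untreated wells, using uninfected erythrocytes for background.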
# [1] = 1 µM, MM + chorismate end-products (CM screening medium)
# [2] = 5 µM, MM + chorismate end-products (CM screening medium)
Compound,growth inhibition [1] [%],"growth inhibition (1 µM, minimal medium (MM)) [%]",growth inhibition [2] [%],"growth inhibition (5 µM, minimal medium (MM)) [%]"
COc1ccc(C2CC(c3cccs3)=NN2C(=O)c2ccco2)cc1OC (stereo not drawn),91.4,89.5,91.4,93.4
CCCn1c(NC(=O)c2ccc3ccccc3n2)nc2ccccc21,38.2,20.1,86.1,85
COc1ccc(C2=NN(C3CCCCCC3)C(=O)[C@@H]3CC=CC[C@H]23)cc1OCCCCOc1ccc(-c2nnn[nH]2)cc1,19,16.4,44.9,48.6
Cc1ccc2[nH]c(C3CCCNC3)c(-c3ccncc3)c2c1 (stereo not drawn),97.7,97.5,> 100,97.4
CC(C)c1ncc(-c2ccncc2)c([C@H]2CC[C@H](CNC(=O)c3cccnc3)CC2)n1,77.1,76,92.5,92
CC(=O)OCC1OC([S-])C(OC(C)=O)C(OC(C)=O)C1OC(C)=O.CCP(CC)CC.[Au+] (stereo not drawn),84.8,71.6,87.8,91.7
CNCCC(Oc1ccc(C(F)(F)F)cc1)c1ccccc1 (stereo not drawn),10.2,< 0,< 0,2.19
Cc1ccccc1CN1CCC(O)(c2ccc(Cl)c(C(F)(F)F)c2)CC1,51.6,30,82.6,76.2
Cc1c[nH]c(CCNC(=O)c2cc(-c3ccc(Cl)cc3)cs2)n1,> 100,> 100,97.3,94.7
COc1ccc(-c2cnc3ccc(N4CCCC4)nn23)cc1OC,79.9,78,96.8,82.4
Nc1ncc(-c2ccc(C(F)(F)F)nc2)cc1-c1ccc(C(F)(F)F)nc1,66.1,56.4,54.4,53.9
NC(=O)c1cc(-c2ccsc2)ccc1OCCOc1ccccc1,18.1,9.01,4.73,< 0
CN1CCN(c2nccc3[nH]c(-c4cccc(F)c4)cc23)CC1,< 0,58.4,99,90
CC(C)C(NC(=O)Cc1cccc2ccccc12)C(=O)Nc1cccc(C#N)c1 (stereo not drawn),89.9,86.3,79.3,91
COc1ccc(-c2onc(C(F)(F)F)c2-c2ccc(Cl)cc2)c(O)c1,94,94.8,98.9,97.5
CS(=O)(=O)c1cccc(-c2cnc3[nH]cc(-c4ccc(CCC(=O)O)cc4)c3c2)c1,79,70.7,> 100,86.2
O=C(NC1CC1)c1ccc(N2CCOc3ccc(Cl)cc32)s1,91,82.1,95.1,91.5
CC(C(=O)N1CCCC1)N1CCN(S(=O)(=O)c2ccc(C(C)(C)C)cc2)CC1 (stereo not drawn),37.6,71,67.3,33.4
COc1ccc(N(CCc2cccc(C)n2)C(=O)C2CCCCC2)cc1,4.48,36.2,4.56,9.01
Cc1nc(-c2ccccn2)nc(N(C)CCc2ccccc2)c1Cl,31.5,23.4,82.9,83.8
COc1ccc(C2(C(=O)Nc3ccc(Br)cc3)CCCC2)cc1,15.3,2.06,< 0,2.98
CC1=NN(c2nc3ccccc3s2)C(=O)C1Cc1cccc2ccccc12 (stereo not drawn),< 0,0.985,< 0,< 0
NC(=O)c1cc(Br)ccc1OCCOc1ccccc1,14.5,< 0,28.6,< 0
CC1COC2(CCN(c3nc(=O)c4cc(C(F)(F)F)cc([N+](=O)[O-])c4s3)CC2)O1 (stereo not drawn),6.95,12.6,14.7,< 0

Compound,growth inhibition [1] [%],"growth inhibition (1 µM, minimal medium (MM)) [%]",growth inhibition [2] [%],"growth inhibition (5 µM, minimal medium (MM)) [%]"
Cc1cc2ccccc2n1CC(=O)N1CC(C(=O)N2CCCCC2)Oc2ccccc21 (stereo not drawn),97.2,95.9,96.1,98
CC(Oc1cccc(Cl)c1)C(=O)Nc1ccc2oc(-c3ccncc3)nc2c1 (stereo not drawn),< 0,2.28,< 0,3.02
N=C(N)Nc1ccc(-c2ccc(-c3ccc(N=C(N)N)c(Cl)c3)o2)cc1Cl,73.6,> 100,97.4,88.2
Nc1nc2cc(-c3cncc(Oc4ccc(F)cc4)c3)ccc2[nH]1,76.1,67.8,94.9,95.6
CC1=Nc2ccc(Cl)cc2C(c2ccccc2)N1CCNC(=O)CN(C)C (stereo not drawn),49,19,> 100,89.7
COc1cc(CN2CCC3(C=Cc4ccccc43)CC2)cc2c1OCO2,> 100,< 0,< 0,8.3
Cc1nc(-c2cccc(NCc3ccccc3)c2)[nH]c1C,63.5,35.9,93.4,94.7
CC(=O)Nc1ccc(NC(=O)c2cc(-c3cc(Cl)ccc3O)n[nH]2)cc1,96.6,95.3,96.3,90.8
O=C(c1ccc(NCCO)cc1)C1C[C@H]1c1ccc(Cl)cc1 (stereo partly drawn),71,98.1,91.8,89
CC(C)(C)n1nc(Cc2cccc3ccccc23)c2c(N)ncnc21,< 0,18.3,39.5,29.5
Cn1ncc2c(N3CCOCC3)nc(NCCc3c[nH]c4ccccc34)nc21,18.9,31.1,10.8,< 0
COc1ccc(C2=NN(C3CCCCCC3)C(=O)C2(C)C)cc1OCCCCOc1ccc(-c2nn[nH]n2)cc1,36.5,34.6,47.2,46.8
O=[N+]([O-])c1cn2c(n1)OC[C@@H](OCc1ccc(OC(F)(F)F)cc1)C2,36.9,2.72,< 0,< 0
CC1CS(=O)(=O)CCN1/N=C/c1ccc([N+](=O)[O-])o1 (stereo not drawn),< 0,0.769,< 0,< 0
CCCc1ccc(S(=O)(=O)Nc2ccc(CN3CCN(CC4CC4)CC3)cc2)cc1,7.84,4.1,66.4,86.7
Clc1cccc(CO[C@H]2CCc3ccccc3[C@@H]2n2ccnn2)c1,7.57,< 0,< 0,15.4
COc1cc(C2=NCCN2)ccc1-n1cc(-c2cccc(C3=NCCN3)c2)nn1,51.9,55,66.5,19.2
COC(=O)Nc1nc2cc(C(=O)c3ccccc3)ccc2[nH]1,12,< 0,5.63,< 0
Cc1ccc2c(c1C)NC(=O)C21NN=C(c2ccccc2)S1 (stereo not drawn),95.4,89.4,98.3,89.8
C[C@]1(COc2ccc(N3CCC(Oc4ccc(OC(F)(F)F)cc4)CC3)cc2)Cn2cc([N+](=O)[O-])nc2O1,2.53,3.49,21.9,9.3
O=C(c1cc2ccccc2o1)N1CCN(Cc2ccc3c(c2)OCO3)CC1,15.1,12.4,< 0,< 0
CN1CCN(S(=O)(=O)c2ccc(-c3ccc4c(Nc5ncc(Cl)cn5)ccnc4c3)cc2)CC1,96.5,96.3,99,88.6
Oc1c(I)cc(I)c2cccnc12,39.4,9.57,< 0,< 0
Cc1cc2nc(NC(=O)C(C)(C)C)nc(Cl)c2n1Cc1ccc(Cl)cc1,35.7,28.8,< 0,< 0

Compound,growth inhibition [1] [%],"growth inhibition (1 µM, minimal medium (MM)) [%]",growth inhibition [2] [%],"growth inhibition (5 µM, minimal medium (MM)) [%]"
Nc1ncnc2c1c(-c1cnc3ccccc3c1)nn2CC1CCNCC1,22.7,5.9,< 0,16.8
O=C(NCc1nnc2n1CCCCC2)c1ccc(-c2ccc(F)cc2)o1,< 0,< 0,< 0,< 0
O=C(C1CCN(c2cc(-n3cccc3)ncn2)CC1)N1CCc2ccccc2C1,11.5,5.57,4.91,3.34
Cc1ccc(NC(=O)CC2COc3ccccc3O2)cc1Cl (stereo not drawn),23.4,10.6,< 0,< 0
CN1CCCC1CCO[C@](C)(c1ccccc1)c1ccc(Cl)cc1 (stereo partly drawn),96.4,94.5,98,93.3
O=C(COc1cccc(F)c1)Nc1nc(-c2ccccn2)cs1,< 0,2.24,< 0,< 0
CC(C)(C)c1cc(C(=O)N2CCN(c3nccnc3C#N)CC2)n(Cc2ccccc2)n1,73.4,> 100,92.9,92
O=C(Nc1ccnc(-c2cccnc2)n1)c1cc(C(F)(F)F)cc(C(F)(F)F)c1,13.6,20.9,93.8,86.6
O=C(c1ccco1)N(CCCn1ccnc1)c1nc2c(Cl)cccc2s1,13.2,22.3,> 100,92.8
Clc1ccc(Cl)c(CO[C@H]2CCCC[C@@H]2n2ccnc2)c1,< 0,< 0,67.1,9.72
CC(C)(C)CN1C(=O)C(c2ccccc2)(c2ccccc2)N=C1N,45.9,45.7,57.1,34.9
O=C(NC1CCN(c2ccnc3ccccc23)C1)c1cccc(C(F)(F)F)c1 (stereo not drawn),80.7,> 100,96.9,66.7
O=C(C1CCN(c2nnc(-n3cccc3)s2)CC1)N1CCC(Cc2ccccc2)CC1,6.31,8.02,48.7,8.81
CCCn1nnc(NC(=O)COc2ccc(C3CCCCC3)cc2)n1,6.74,< 0,< 0,< 0
CC(C)(C)c1cc(C(=O)Nc2cccnc2)cc(C(=O)Nc2cccnc2)c1,88.9,94.2,87.5,88.6
Nc1nccc2ccc(-c3ccc4nccn4c3)cc12,> 100,> 100,97.8,88.2
Cc1[nH]c2ccccc2c1C(c1cccs1)N1CCN(C)CC1 (stereo not drawn),11.9,21.1,9.09,19.7
CN(C)c1cc(NC(=O)Nc2ccccc2)c2ccccc2n1,96,95.6,88.6,87.9
NCCCC(N)(C(=O)O)C(F)F (stereo not drawn),14,< 0,< 0,< 0
COc1nc2ccc(Br)cc2cc1[C@@H](c1ccccc1)[C@@](O)(CCN(C)C)c1cccc2ccccc12,73.2,77.4,99.4,88.2
Cc1nc2ccccn2c1C(=O)NCc1ccc(Cl)cc1,1.31,< 0,31,10.3
CNC(=O)c1cc(S(=O)(=O)N2CCN(c3ccccn3)CC2)cs1,98.3,96.6,90.2,90.9
N#Cc1ccc(-c2cnc(N)c(-c3ccc(C(N)=O)cc3)n2)cc1,99.3,> 100,> 100,89.9
N#CCN(CCCCN1CCN(c2ccc(F)cc2)CC1)C(=O)OCc1ccccc1,20.2,7.66,32.3,18.1
